This note sets out measurements from PubChem BioAssay (Tox21).

Inconclusive results are not listed. The source made the active and inactive calls. Unless noted, the call rests on the fitted dose curve; in most records, active means well fitted curve in the direction sought with a large enough effect in the repeat runs; inconclusive means weak or mixed curves; inactive means no such curve, though single readings can be large; an effect the other way counts as inactive or inconclusive.

A short description of assay [1]: qHTS RealTime-Glo MT Cell Viability Assay in HEK293 cells - 0 hour (AID 1224880). Further: top concentration of the series differs between compounds; nearly all actives have a fitted effect of over 45% in size. Put shortly: (§1)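 Luminescence readout at each listed time point; HEK293, 600 cells/well, RealTime-Glo MT reagent added with cells; compounds pinned (23 nL in DMSO) after 5 h at 37 C; continuous culture at 37 C.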
Assay [2] is described as follows: A CellTox Green Cytotoxicity Assay to monitor cytotoxicity in HEK293 cells - 32 hour (AID 1224881). Further: nearly all actives have a fitted effect of over 40% in size. Further: potency means the concentration at half of the fitted maximal effect. Put shortly: (§2)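 Read-out: fluorescence of a cell-impermeant cyanine dye staining DNA of dead cells, proportional to cytotoxicity. HEK293, 600 cells/well with reagent, compound (23 nL DMSO) added after 5 h; reads at 0, 8, 16, 24, 32, 40 h.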
Assay [3] is described as follows: A CellTox Green Cytotoxicity Assay to monitor cytotoxicity in HepG2 cells - 0 hour (AID 1224882). Further: nearly all actives have a fitted effect of over 35% in size. Put shortly:
(§3)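 HepG2, 600 cells/well premixed w/ CellTox Green; 5 h settle, 37 C/5% CO2; pintool cpd add (DMSO); 37 C, 40 h; fluorescence read at 0, 8, 16, 24, 32, 40 h.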

Assay [4] is described as follows: A CellTox Green Cytotoxicity Assay to monitor cytotoxicity in HepG2 cells - 32 hour (AID 1224883). Further: nearly all actives have a fitted effect of over 50% in size. Further: potency means the concentration at half of the fitted maximal effect. Put shortly:
as §3

Assay [5] is described as follows: A CellTox Green Cytotoxicity Assay to monitor cytotoxicity in HEK293 cells - 8 hour (AID 1224884). Further: nearly all actives have a fitted effect of over 35% in size. Put shortly:
as §2

Assay [6] can be described thus: qHTS RealTime-Glo MT Cell Viability Assay in HEK293 cells - 24 hour (AID 1224886). Further: nearly all actives have a fitted effect of over 50% in size. Further: potency means the concentration at half of the fitted maximal effect. Put shortly:
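Luminescence generated by NanoLuc from substrate produced by living HEK293 cells served as the viability signal. Each value reflects the reading at its stated time point during continuous 40 h compound exposure at 37 C.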

Assay [7] can be described thus: qHTS RealTime-Glo MT Cell Viability Assay in HEK293 cells - 8 hour (AID 1224887). Further: top concentration of the series differs between compounds; nearly all actives have a fitted effect of over 50% in size. The method in brief: as §1
The nature of assay [8]: A CellTox Green Cytotoxicity Assay to monitor cytotoxicity in HEK293 cells - 16 hour (AID 1224888). Further: nearly all actives have a fitted effect of over 35% in size. Put shortly: as §2
A short description of assay [9]: qHTS RealTime-Glo MT Cell Viability Assay in HepG2 cells - 0 hour (AID 1224889). Further: nearly all actives have a fitted effect of over 50% in size. Put shortly: (§4)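 Tox21 10K library screened in qHTS format on HepG2 cells carrying RealTime-Glo reagents. Compounds were added after a 5 h preincubation, and the luminescent signal from continuous culture was measured repeatedly during 40 h treatment.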
Assay [10] in a line: A CellTox Green Cytotoxicity Assay to monitor cytotoxicity in HepG2 cells - 8 hour (AID 1224890). Further: nearly all actives have a fitted effect of over 45% in size. Put shortly: as §3
A short description of assay [11]: qHTS assay to identify small molecule antagonists of the estrogen receptor alpha (ER-alpha) signaling pathway using the BG1 cell line in the presence of 0.1 nM 17-beta-estradiol - cell viability counter screen (AID 1259241). Further: nearly all actives have a fitted effect of over 40% in size. Further: potency means the concentration at half of the fitted maximal effect. Put shortly: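 Cytotoxicity counter-screen: live-cell protease activity measured by fluorescence (30 min reagent step) in the same wells. Cells were VM7Luc4E2 with endogenous ER-alpha and ERE-driven luciferase, treated 22 hr at 37C alongside 0.1 nM 17beta-estradiol final.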

A short description of assay [12]: qHTS assay to identify small molecule antagonists of the androgen receptor (AR) signaling pathway using the MDA cell line in the presence of 0.5 nM R1881 - cell viability counter screen (AID 1259242). Further: nearly all actives have a fitted effect of over 45% in size. The method in brief:
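Live-cell protease fluorescence, CellTiter-Fluor, 30 min at 37C. Cells: MDA-kb2, 3,000/well, preincubated 5 hr. Compounds plus 0.5 nM R1881 final, 16 hr, 37C, 0% CO2.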

Assay [13] is described as follows: qHTS assay to identify small molecule HDAC inhibitors (AID 1259364). Further: potency means the concentration at half of the fitted maximal effect.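 Further: wild-type HCT-116 cells with endogenous class I/II HDAC activity; nearly all actives have a fitted effect of over 45% in size.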 The method in brief:
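HCT-116 (wild type), 1,500 cells/well, overnight; compound 2 hr 37C 5% CO2; HDAC-Glo I/II reagent 30 min RT; luminescence readout.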

A short description of assay [14]: qHTS assay to identify small molecule HDAC inhibitors - cell viability counter screen (AID 1259365). Further: nearly all actives have a fitted effect of over 50% in size. Further: potency means the concentration at half of the fitted maximal effect. The method in brief: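 CellTiter-Glo luminescence (30 min, room temperature) reported viability after a 2 h compound exposure at 37 C. Cells: wild-type HCT-116, 1,500 per well, seeded the night before.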
The nature of assay [15]: qHTS assay to identify small molecule agonists of the sonic hedgehog signaling (Shh) pathway - cell viability counter screen (AID 1259366). Further: nearly all actives have a fitted effect of over 50% in size. Further: potency means the concentration at half of the fitted maximal effect. Put shortly: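 Cytotoxicity counter screen: CellTiter-Fluor reagent added after 23 h compound exposure, then 1 h at 37C and fluorescence read. Cells were 3T3 Gli1-Luc, seeded 2,000 per well and dosed 4 h post-plating.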
The nature of assay [16]: qHTS assay to identify small molecule antagonists of the sonic hedgehog signaling (Shh) pathway - cell viability counter screen (AID 1259367). Further: nearly all actives have a fitted effect of over 55% in size. Further: potency means the concentration at half of the fitted maximal effect. Put shortly:
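CellTiter-Fluor signal in conditioned medium-stimulated 3T3 Gli1-Luc cells, 23 hr compound exposure, 37C.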

Assay [17] in a line: qHTS RealTime-Glo MT Cell Viability Assay in HepG2 cells - 16 hour (AID 1224885). Further: nearly all actives have a fitted effect of over 50% in size. The method in brief: as §4
Assay [18] deals with Estrogen receptor (Homo sapiens) (UniProt P03372). The experiment in a line: qHTS assay to identify small molecule antagonists of the estrogen receptor alpha (ER-alpha) signaling pathway using the BG1 cell line in the presence of 0.1 nM 17-beta-estradiol (AID 1259244). Further: nearly all actives have a fitted effect of over 50% in size. Further: potency means the concentration at half of the fitted maximal effect. Put shortly: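 Luminescence after ONE-Glo (30 min, room temperature) measured ERE-luciferase activity in VM7Luc4E2 cells treated 22 h with compound and 0.1 nM final 17beta-estradiol as stimulator.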
Sequence of Estrogen receptor (Homo sapiens) (P03372 whole entry, looked up): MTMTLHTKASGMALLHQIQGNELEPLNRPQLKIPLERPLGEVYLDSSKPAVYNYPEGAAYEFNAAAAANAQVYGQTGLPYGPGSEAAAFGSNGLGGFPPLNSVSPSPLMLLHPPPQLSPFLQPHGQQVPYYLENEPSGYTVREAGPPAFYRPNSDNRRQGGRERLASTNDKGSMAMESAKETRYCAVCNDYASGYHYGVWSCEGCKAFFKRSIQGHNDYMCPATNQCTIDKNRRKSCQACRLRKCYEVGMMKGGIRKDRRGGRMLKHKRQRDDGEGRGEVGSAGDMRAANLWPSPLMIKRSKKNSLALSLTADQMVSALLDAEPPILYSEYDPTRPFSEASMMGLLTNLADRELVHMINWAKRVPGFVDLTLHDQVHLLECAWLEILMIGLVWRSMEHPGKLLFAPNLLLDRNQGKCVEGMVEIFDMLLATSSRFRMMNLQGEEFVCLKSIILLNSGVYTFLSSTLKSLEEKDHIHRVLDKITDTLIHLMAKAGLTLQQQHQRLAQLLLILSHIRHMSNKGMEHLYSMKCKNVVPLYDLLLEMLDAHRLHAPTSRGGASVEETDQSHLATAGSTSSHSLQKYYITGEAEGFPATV

Assay [19] deals with Androgen receptor (Homo sapiens) (UniProt P10275). In words: qHTS assay to identify small molecule antagonists of the androgen receptor (AR) signaling pathway using the MDA cell line in the presence of 0.5 nM R1881 (AID 1259243). Further: nearly all actives have a fitted effect of over 50% in size. Further: potency means the concentration at half of the fitted maximal effect. The method in brief: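 MDA-kb2, MMTV-luc (AR/GR elements); 3,000 cells/well; cpd + 0.5 nM R1881 final; 16 hr 37C, 0% CO2; ONE-Glo 30 min RT; luminescence.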
Sequence of Androgen receptor (Homo sapiens) (P10275 whole entry, looked up): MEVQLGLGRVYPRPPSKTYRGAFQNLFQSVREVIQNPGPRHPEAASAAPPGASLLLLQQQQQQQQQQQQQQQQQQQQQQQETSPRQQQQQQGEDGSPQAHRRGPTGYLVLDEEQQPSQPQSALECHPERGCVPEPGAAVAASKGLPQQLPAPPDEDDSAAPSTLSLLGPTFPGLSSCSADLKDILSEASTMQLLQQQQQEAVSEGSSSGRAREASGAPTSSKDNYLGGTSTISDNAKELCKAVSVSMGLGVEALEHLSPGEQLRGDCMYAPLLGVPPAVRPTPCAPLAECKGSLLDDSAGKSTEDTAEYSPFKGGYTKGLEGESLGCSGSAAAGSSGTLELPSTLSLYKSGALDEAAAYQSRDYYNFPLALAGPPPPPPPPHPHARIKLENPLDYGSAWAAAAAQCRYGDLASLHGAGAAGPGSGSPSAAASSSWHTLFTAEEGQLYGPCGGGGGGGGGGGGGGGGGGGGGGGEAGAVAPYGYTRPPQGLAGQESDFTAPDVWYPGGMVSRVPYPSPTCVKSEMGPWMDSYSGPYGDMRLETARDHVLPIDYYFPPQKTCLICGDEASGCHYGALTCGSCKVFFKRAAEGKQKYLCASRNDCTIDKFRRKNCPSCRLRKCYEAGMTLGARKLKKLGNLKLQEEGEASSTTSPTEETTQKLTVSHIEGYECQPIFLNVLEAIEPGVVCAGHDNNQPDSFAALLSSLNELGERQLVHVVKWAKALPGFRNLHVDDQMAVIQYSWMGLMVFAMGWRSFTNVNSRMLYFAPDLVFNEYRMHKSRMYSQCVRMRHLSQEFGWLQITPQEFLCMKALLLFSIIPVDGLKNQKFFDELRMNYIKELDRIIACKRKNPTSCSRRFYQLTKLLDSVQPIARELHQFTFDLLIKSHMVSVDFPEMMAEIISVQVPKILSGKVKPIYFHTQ

Assay [20] is described as follows: qHTS assay to identify small molecule phospholipidosis (PLD) inducers (AID 1259344; active means well fitted curve in the direction sought with a large enough effect; an effect the other way counts as inactive or inconclusive). The method in brief: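 Accumulated phospholipid, stained red by LipidTOX during 24 h compound treatment of HepG2 cells at 37 C, is quantified from images as pit number and intensity, normalised per cell using Hoechst-stained nuclei.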

On to `COc1cc(S(=O)(=O)Nc2ccccc2)c(OC)cc1N`, for which the Potency entry in assay [1], in [2], in assay [3], in assay [4], in assay [5] and in assay [6] was “inactive” throughout. For the same compound, the Potency entry in assay [7], in [8], in [9], in [10], in [11] and in [12] was “inactive” each time. In addition, the Potency result in [13], in [14], in assay [15] and in assay [16] was “inactive” throughout.
As to `CCN(Cc1cccc(S(=O)(=O)O)c1)c1ccc(C(=C2C=CC(=[N+](CC)Cc3cccc(S(=O)(=O)O)c3)C=C2)c2ccccc2S(=O)(=O)[O-])cc1`, the Potency result in assay [1], in assay [2], in [3], in [4], in assay [5] and in assay [17] was “inactive” in each case. For the same compound, the Potency result in assay [6], in assay [7], in assay [8], in [9] and in assay [10] was “inactive” each time. In addition, the Potency was 19.4 µM (active) in assay [11]; 12.2 µM (active) in [18]; 6.14 µM (active) in assay [13]; 12.2 µM (active) in [14]; 27.4 µM (active) in assay [15]; 17.3 µM (active) in [16].
On to `CS(=O)(=O)c1ccc([C@@H](C[C@H]2CCC(=O)C2)C(=O)Nc2cnccn2)cc1Cl`, for which the Potency result in [1], in [2], in assay [3], in assay [4], in assay [5] and in assay [17] was “inactive” each time. In addition, the Potency entry in assay [6], in [7], in assay [8], in assay [9], in assay [10] and in assay [12] was “inactive” each time. Moreover, the Potency result in assay [13], in [14], in assay [15] and in assay [16] was “inactive” throughout.
For `Cc1cc([N+](=O)[O-])ccc1N`, the Potency result in [1], in [2], in assay [3], in assay [4], in [5] and in [17] was “inactive” throughout. Moreover, the Potency entry in assay [6], in assay [7], in assay [8], in [9], in assay [10] and in [18] was “inactive” in each case. For the same compound, the Potency entry in assay [13] and in assay [14] was “inactive” in each case.
`O=[N+]([O-])c1ccc2ncccc2c1`: the Potency entry in [1], in assay [2], in assay [3], in [4], in assay [5] and in assay [6] was “inactive” each time. The Potency result in [7], in [8], in assay [9], in [10], in [11] and in assay [12] was “inactive” throughout. In addition, the Potency result in assay [18], in assay [13], in assay [14], in [15] and in assay [16] was “inactive” throughout.
Regarding `Nc1ccc(F)cc1`, the Potency result in assay [1], in assay [2], in assay [3], in [4], in [5] and in assay [17] was “inactive” in each case. For the same compound, the Potency entry in assay [6], in assay [7], in [9], in assay [10], in assay [11] and in assay [12] was “inactive” in each case. Besides, the Potency entry in [19], in assay [18], in [14], in assay [15] and in [16] was “inactive” in each case.
Take `O=C(C(=O)c1ccco1)c1ccco1`: the Potency entry in [1], in assay [2], in assay [3], in assay [4], in assay [5] and in assay [17] was “inactive” throughout. For the same compound, the Potency entry in assay [8], in assay [9], in [10], in assay [11], in assay [12] and in assay [19] was “inactive” in each case. Besides, the Potency result in assay [18], in assay [13] and in assay [15] was “inactive” in each case.
`BrC(Br)C(Br)Br`: the Potency result in [1], in assay [2], in [3], in [4], in assay [5] and in [6] was “inactive” each time. Moreover, the Potency entry in [7], in assay [8], in assay [9], in [10], in [11] and in [12] was “inactive” in each case. The Potency result in assay [19], in [18], in [13], in [14], in [15] and in [16] was “inactive” in each case.
Regarding `COC(=O)C1=C(C)NC(C)=C(C(=O)OC(C)(C)CN(C)CCC(c2ccccc2)c2ccccc2)C1c1cccc([N+](=O)[O-])c1` (stereo not given), the Potency result in [1], in [2], in [3], in assay [4], in assay [5] and in assay [6] was “inactive” in each case. In addition, the Potency entry in [7], in [8], in [9], in [10], in assay [11] and in assay [12] was “inactive” in each case. The Potency entry in assay [13], in [14], in assay [15] and in assay [16] was “inactive” throughout. Further, the Potency in [19] is 26.6 µM (active).
On to `O=C(O)CCS`, for which the Potency entry in assay [1], in [2], in [3], in assay [4], in [5] and in assay [6] was “inactive” each time. The Potency result in assay [7], in [8], in assay [9], in [10], in assay [11] and in assay [12] was “inactive” throughout. For the same compound, the Potency entry in [18], in assay [13], in assay [14], in [15] and in assay [16] was “inactive” in each case.
On to `Nc1ccc(N=Nc2ccc(N)cc2)cc1`, for which the Potency result in assay [1], in assay [2], in assay [3], in assay [4], in [5] and in assay [17] was “inactive” each time. Also, the Potency result in assay [6], in assay [7], in assay [8], in [9], in [10] and in [12] was “inactive” in each case. Besides, the Potency entry in [18] and in assay [14] was “inactive” throughout. In assay [13], the Potency is 12.2 µM (active).
For the compound `Cc1cc(CCCOc2c(C)cc(-c3noc(C(F)(F)F)n3)cc2C)on1`, the Potency result in [1], in assay [2], in assay [3], in [4], in assay [5] and in [17] was “inactive” in each case. Further, the Potency result in assay [8], in assay [9], in assay [10], in assay [11], in assay [12] and in [13] was “inactive” throughout. Besides, the Potency entry in assay [14], in assay [15] and in assay [16] was “inactive” throughout. The Potency in [19] was 26.6 µM (active).
For `C[C@@H]1C[C@H]2[C@@H]3CCC4=CC(=O)C=C[C@]4(C)[C@@]3(F)[C@@H](O)C[C@]2(C)[C@@]1(O)C(=O)COP(=O)(O)O`, the Potency result in assay [1], in [2], in assay [3], in [4], in [5] and in assay [17] was “inactive” in each case. Also, the Potency result in assay [6], in assay [7], in assay [8], in assay [10], in assay [11] and in [12] was “inactive” each time. The Potency entry in assay [18], in assay [20], in [13], in assay [14], in [15] and in assay [16] was “inactive” each time.
`O=C(/C=C/c1ccc([N+](=O)[O-])cc1)c1ccccc1`: the Potency result in [1], in [3], in assay [5], in assay [17], in [8] and in [9] was “inactive” throughout. Further, the Potency result in [10], in assay [11], in assay [12], in assay [18], in [14] and in assay [15] was “inactive” each time. Further, the Potency result in assay [16] was “inactive”. The Potency in assay [2] is 17.4 µM (active); in assay [4], 21.9 µM (active); in assay [6], 31 µM (active); in [13], 8.65 µM (active).
